Compounds with a hit are over-represented: about 19% of the library has one in this group of screens.
CHX counter: counter-screen for Shiga toxin inhibitors: cycloheximide protein synthesis inhibition; cell reporter, cycloheximide protein synthesis inhibition counterscreen; max response, %; actives 12% (n = 300,000); AID 2314; in the data active = max response mostly above about 13%, no sharp cut-off; inactive = mostly below about 14%; note: read at 38.3 µM for the half of the compounds with a filed dose
Marburg entry inh: inhibitors of Marburg virus binding or cell entry | Marburg virus pseudotyped entry inhibition, cell reporter | Potency, µM (doses to about 37.8 µM), most hits filed as inhibitors | actives 1.8% (n = 300,000) | AID 540276; calls by dose curve; tested in HEK293 cells
Pf growth 96h: P. falciparum growth inhibition at 96 hour, primary screen for plastid delayed-death inhibitors. actives 6.9% (n = 320,000). AID 504834. P. falciparum luciferase reporter growth, 96 h. Potency, µM (series often up to 28.7 µM), most hits filed as inhibitors
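P. falciparum expressing integrated firefly luciferase, in erythrocytes at 2% hematocrit, 0.05% parasitemia, incubated with compounds 96 h at 37 C, 5% CO2. Growth inhibition read as loss of luminescence; two-generation exposure targets delayed-death apicoplast inhibitors.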
Pf growth 48h: inhibits P. falciparum growth in the first generation, 48 h; P. falciparum luciferase growth in erythrocytes, 48 h; Potency, µM (top dose mostly 28.7 µM), actives largely listed as inhibitors; actives 5.9% (n = 310,000); AID 504832
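Erythrocytes infected with P. falciparum carrying an integrated firefly luciferase reporter (2% hematocrit, 0.1% parasitemia final) were exposed to compounds in RPMI 1640 with 0.5% Albumax at 37 C, 5% CO2. Growth inhibition was scored as reduced luminescence.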
Shiga toxin inh: inhibitors of Shiga toxin in Vero cells; Vero cells, Shiga toxin protein synthesis inhibition reporter; inhibition, % at 38.7 µM; actives 9.2% (n = 290,000); in the data active = inhibition mostly above about 28%, no sharp cut-off; inactive = mostly below about 43%
LASV entry inh: inhibitors of Lassa virus binding or cell entry. AID 540256. Lassa virus pseudotype entry inhibition, cell reporter. actives 1.2% (n = 300,000). Potency, µM (titrated, usually from 37.9 µM), usual class: inhibitors; calls by dose curve; tested in HEK293 cells; note: nearly all actives have a fitted effect of over 50% in size
Hits are given with their value; – = inactive; ? = inconclusive; · = no result given; [ ] = remark or other dose. Unless noted, calls come from the whole dose curve; as a rule, active = well fitted inhibition curve with a large enough effect; inconclusive = small, poorly fitted or top-dose-only effect, or another doubt; inactive = no such curve, though single readings can be large or run the other way.

SMILES	CHX counter	Marburg entry inh	Pf growth 96h	Pf growth 48h	Shiga toxin inh	LASV entry inh
O=C(Nc1nc2c(s1)CCCC2)c1ccc(N2C(=O)CCC2=O)cc1	38	–	–	–	72	–
COc1cc(/C=C/c2cc[n+](C)cc2)ccc1OCC(=O)Nc1ccccc1	–	–	–	3.7µM	–	–
Cc1cc(N2CCOCC2)nc2ccc(NC(=S)N3CCN(c4ccccc4)CC3)cc12	–	?	?	?	–	?
COC(=O)c1ccc(-c2ncc[nH]2)cc1	24	–	–	–	–	–
CCOC(=O)c1ccc(C(=O)NNC(=O)C2CC=CCC2)cc1 (centres undefined)	·	?	·	·	·	–
CC(=O)Nc1ccc(SCC(=O)c2cc(C)ccc2C)cc1	–	–	–	–	–	?
Cc1ccc(-c2nn(CC(=O)NC3CCCC3)c3c2cnc2ccccc23)cc1	·	·	·	·	·	–
Cc1cc(-n2c(C)cc(C(=O)CSc3nnnn3-c3ccccc3)c2C)no1	–	–	–[5.75 µM]	?	–	?
O=C(CNc1cccc(S(=O)(=O)N2CCOCC2)c1)Nc1ccc(C(F)(F)F)cc1	·	?	7.4µM	6.6µM	·	–
CC(C)CCC(O)(c1ccccc1)C(CN1CCOCC1)c1ccccc1 (centres undefined)	–	?	–	2.9µM	–	–
N/C(=N\c1nc2ccccc2o1)NC(=O)c1ccc([N+](=O)[O-])cc1	–	–	–	–	–	?
C(#Cc1ccccc1)C[N+]1(CC#Cc2cccc3ccccc23)CCCC1	–	–	?	2.6µM	–	?
COc1ccc(NC(=O)C2=NN(C3CCS(=O)(=O)C3)C(=O)CC2)cn1 (centres undefined)	–	·	?	–	–	·
O=C(CSc1nnc(-c2ccco2)n1Cc1ccccc1)NC(=O)NCc1ccccc1	–	–	11.7µM	?	–	–
O=C(Nc1ccnn1C1CCN(Cc2ccccc2)CC1)C1CCCC1	–	?	–	?	–	–
CCOc1ccccc1CN1CCC(CO)(CCOc2ccccc2)CC1	–	–	–	?	–	–
CCOc1ccc(NC(=O)c2ccc(NS(=O)(=O)c3cccs3)cc2)cc1	–	–	0.83µM	–	–	–
Nc1nc(SCC(=O)NC2CCCC2)[nH]c(=O)c1-c1ccccc1	–	·	–	·	–	·
Nc1ccccc1-n1cccc1	13	?	–	–	–	–
CCOC(=O)C1CCCN(C(=O)Cn2c(=O)c3cccn3c3cccnc32)C1 (centres undefined)	–	–	10µM	–	–	–
Cc1cc(C)c(C(=O)N(C)CC2CCCN(CCc3ccccc3F)C2)o1 (centres undefined)	–	?	–	?	–	–
Cc1ccc(C)c(S(=O)(=O)N2CCCC2CNC(=O)c2ccc([N+](=O)[O-])cc2)c1 (centres undefined)	·	?	?	10µM	·	?
C[C@@H]1C(c2ccccc2)CC(=O)C(=O)C[C@@H]1C(=O)N1CCCC1 (some centres undefined)	·	–	·	·	·	·
Cc1cc(C(=O)Nc2ccccc2C(F)(F)F)no1	–	–	10µM	–	–	–
COc1cccc(N(C(=O)Cn2nnc(-c3cccs3)n2)C(C(=O)NC(C)C)c2ccc(C)o2)c1 (centres undefined)	–	?	–	?	–	–
SMILES	CHX counter	Marburg entry inh	Pf growth 96h	Pf growth 48h	Shiga toxin inh	LASV entry inh
CCOC(=O)c1c(NC(=O)c2ccc(-n3cnnn3)cc2)sc2c1CCCC2	–	?	–	?	–	16µM
FC(F)(F)c1cnc(-c2cnc3c(-c4ccc(Cl)cc4)cnn3c2)c(Cl)c1	–	–	–	–	–	–
O=C(Nc1ccc(Cl)c(Cl)c1)c1cccc(S(=O)(=O)NCc2cccnc2)c1	–	?	?	–	–	13µM
C/C=C(\C)c1nnc(NC(=O)C(C)C)s1	19	?	–	–	–	–
Cc1cc(-c2nc3ncccc3o2)ccc1NC(=O)COc1ccccc1C	·	·	·	·	·	–
Cc1cc(C(=O)Nc2ccc(Br)cc2)c2ccccc2n1	–	·	–	–	·	·
CCc1nc2ccccc2n2c(-c3ccccc3)c3c(=O)n(C)c(=O)n(C)c3c12	·	–	·	·	·	–
CN1CCN(Cc2c(O)ccc3cc(-c4ccc(Cl)cc4)c(=O)oc23)CC1	·	·	·	·	·	–
O=[N+]([O-])c1cc([As](=O)(O)O)ccc1O	·	·	1.65µM	2.62µM	·	·
CC1CCC(NC(=O)C2c3ccccc3C(=O)N2Cc2cccs2)CC1 (centres undefined)	–	–	–	–	–	3.5µM
O=C(CN1CCC(C(=O)c2cccc(Cl)c2)CC1)Nc1ccc(C(=O)O)cc1	–	–	–	–	–	–
CCN(CC)CCNC(=O)NC(=O)c1ccc(Cl)cc1	–	–	–	–	–	?
Nc1nnc(Cc2ccccc2F)s1	–	–	–	–	–	–
O=C(O)c1ccc(-n2cc(-c3cc4ccccc4oc3=O)[nH]c2=S)cc1	32	–	0.17µM	–	64	·
CC(=O)N1CCN(Cc2nc3cc(NC(=O)c4ccc(Cl)cc4)ccc3n2C)CC1	–	–	–	·	–	–
CC(OC(=O)CCc1cc(C(C)(C)C)c(O)c(C(C)(C)C)c1)C(=O)NC1CC1 (centres undefined)	·	?	0.66µM	0.47µM	·	?
O=C(Nc1nccs1)c1cccnc1	–	–	?	–	–	–
Oc1ccccc1-c1nc(/C=C/c2ccccc2Cl)no1	·	–	·	·	·	–
COc1ccc2nc(C)cc(N/N=C/c3cccc(OC)c3O)c2c1	–	?	–	0.093µM	–	?
O=[N+]([O-])c1ccc(CN2CCN(c3nc4ccccc4s3)CC2)cc1	12	–	?	–	–	–
CC1CCCC(C)N1C(=O)Cn1c(SCC(=O)Nc2ccc3c(c2)OCO3)nc2ccccc21 (centres undefined)	–	?	13µM	?	–	–
Cc1c(C(=O)NCc2ccc3c(c2)OCO3)oc2ccc(S(=O)(=O)N3CCCC3)cc12	–	–	?	12µM	–	–
O=S(c1ccccc1)c1ccccc1	·	?	·	·	·	–
CCOc1ccc(NC(=O)CCC(=O)O)cc1	–	–	?	–	–	–
COC(=O)C1=C(C)N=C2S[C@H](C)C(=O)N2[C@@H]1c1cccc(F)c1	·	–	·	·	·	·
SMILES	CHX counter	Marburg entry inh	Pf growth 96h	Pf growth 48h	Shiga toxin inh	LASV entry inh
CCOc1ccc2nc(NC(=O)Nc3ccccc3)sc2c1	22	?	–	·	–	?
O=C(COC(=O)CCc1ccc(S(=O)(=O)N2CCOCC2)cc1)Nc1ncc(C(F)(F)F)cc1Cl	–	?	·	–	–	–
O=C(Nc1ccc(Cl)cc1)Nc1ccc2c(c1)N1CCN=C1S2	–	–	2.1µM	0.74µM	–	?
COc1cccc(-c2nn(-c3ccc(C)cc3)cc2C(=O)N2CCc3cc(OC)c(OC)cc3C2)c1	·	?	?	9.3µM	·	?
CC1(C)CC(=O)c2sc(NS(=O)(=O)c3ccc([N+](=O)[O-])cc3)nc2C1	46	–	?	–	–	–
O=C(O)c1cc(S(=O)(=O)N2CCOCC2)c(Sc2ccccn2)cc1Sc1ccccn1	–	–	?	–	–	?
